Among all 360,000 compounds or so, about 300 (0.083%) were called active. This is one part of a sample in which actives are shown more often than they occur. Unmarked numbers belong to inactive results. No stated cut-off is given here; in the data, active means activation above about 40%; inconclusive means between about 15% and that limit; inactive means weaker than that.

90 compounds from PubChem BioAssay AID624465 (National Center for Advancing Translational Sciences (NCATS), 2012) can be followed below.

D(2) dopamine receptor (Homo sapiens), sequence (P14416 whole entry, looked up): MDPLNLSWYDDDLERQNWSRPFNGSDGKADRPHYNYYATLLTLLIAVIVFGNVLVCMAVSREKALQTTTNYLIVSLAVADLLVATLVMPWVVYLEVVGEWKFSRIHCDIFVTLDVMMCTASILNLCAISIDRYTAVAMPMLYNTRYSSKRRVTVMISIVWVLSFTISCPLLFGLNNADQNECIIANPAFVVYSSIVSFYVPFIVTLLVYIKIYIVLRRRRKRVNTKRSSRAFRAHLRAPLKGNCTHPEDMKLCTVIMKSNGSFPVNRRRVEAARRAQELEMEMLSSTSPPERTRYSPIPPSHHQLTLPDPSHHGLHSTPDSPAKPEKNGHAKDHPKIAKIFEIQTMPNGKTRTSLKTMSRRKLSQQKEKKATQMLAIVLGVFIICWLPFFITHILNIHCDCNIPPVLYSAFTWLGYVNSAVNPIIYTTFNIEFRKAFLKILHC

The assay deals with D(2) dopamine receptor (Homo sapiens) (UniProt P14416). In words: Beta-Arrestin HTS for Positive Allosteric Modulators of the Human D2 Dopamine Receptor: Agonists. The note with it: DiscoveRx PathHunter D2 beta-arrestin, luminescence, 90 min; hits give high values; 100% = 57 uM dopamine signal. The source says:
There is great interest in identifying small molecule ligands for G-protein coupled receptors (GPCRs) as nearly 50% of all FDA-approved drugs target these important receptor proteins. […] Amongst the dopamine receptors (DARs), the D2 is arguably one of the most validated drug targets in neurology and psychiatry. For instance, all receptor-based antiparkinsonian drugs primarily work via stimulating the D2 DAR, whereas all FDA-approved antipsychotic agents are antagonists of this receptor. The D2 DAR is also therapeutically targeted in other disorders such as restless legs syndrome, tardive dyskinesia, Tourette's syndrome, and hyperprolactinemia.
To this end, a miniaturized qHTS screen was developed to be screened against the Molecular Libraries Small Molecule Repository (MLSMR). This assay seeks to identify agonists against the D2 DAR.
NIH Molecular Libraries Probe Production Network [MLPCN]
NIH Chemical Genomics Center [NCGC]
PI Name: David Sibley, National Institutes of Neurological Disorders and Stroke
DiscoveRx D2 cells were thawed from frozen stock and seeded at 2,100 cells/ 3 uL/well media (DiscoveRx Plating Reagent 2) with MultiDrop Combi dispenser (Thermo Scientific, Logan, UT) onto white tissue culture treated 1536-well Aurora plates (Brooks Automation, Chelmsford, MA) and allowed to attach overnight at 37 deg C, 5% CO2. Next, 23 nL/well of compound solutions in DMSO were added with a pintool transfer (Kalypsis, San Diego, CA). As the positive control, 1 uL/well dopamine (EC100, 57 uM final concentration) diluted in buffer (HBSS + 10 mM HEPES + SMB + 0.1% Tween-20) was dispensed to 1 column of each plate. The rest of the plate was dispensed with buffer only, 1 uL/well as well. The cells were stimulated by compounds or dopamine control for 90 minutes at 37 deg C, 5% CO2, after which 1.5 ul/well of DiscoveRx detection reagent was added with BioRAPTR FRD dispenser. The detection reagent was prepared by mixing of Galacton Star Substrate, Emerald II solution and PathHunter buffer (supplied by the assay kit) together at 1:5:19 proportion accordingly just prior to dispensing. The plates were incubated at ambient temperature for 1 hour and then the luminescent signal was read on ViewLux plate reader (PerkinElmer, Waltham, MA).
Regarding `COc1cc(C(=O)Nc2cc(C(F)(F)F)ccc2N2CCOCC2)ccc1O`, the activation was -0.449%.
As to `CCCCCN(C(=O)NC(=O)Nc1cccc(C)c1C)S(C)(=O)=O`, the activation is -5.29%.
For `CCCCN1C(=O)C(=O)N(CC(=O)Nc2cccc(C(C)=O)c2)C1=O`, the activation was -3.6%.
Next, `O=C(NC1CCCCC1)C1CC(=O)N(CCc2ccccc2)C1` (stereo not given): -0.239%.
Next, `CC(C)(C)C(=O)OCc1nc(-c2ccc(O)c(O)c2)cs1`: 78% (active); `Cc1ccc(C(=O)O/N=C(\N)c2ccccn2)cc1Cl`: 5.09%.
The result for `COc1cccc(C(O)c2ncc(-c3ccc4ccccc4c3)[nH]2)c1` (stereo not given) reads -2.42%; that for `OCCN1CCN(c2ncnc3c2ncn3[C@H]2CN(Cc3ccco3)C[C@@H](CO)O2)CC1`, 2.19%.
As for `COc1ccc(N(CC(=O)NC2CCCC2)C(=O)CS(=O)CC(=O)Nc2ccc3c(c2)OCO3)cc1` (stereo not given), the activation was -1.02%.
For the compound `C[C@H](OC(=O)n1ccnc1)[C@@H]1O[C@@]2(C)CCC[C@@H]1O2`, the activation was -0.3%.
Turning to `CCOc1ccc(CN2CCC(n3nccc3NC(=O)C3CC3)CC2)cc1CO`, the activation is 4.34%.
As for `CC(=O)NN=C(C)c1ccc(NC(=O)C2CC2)cc1`, the activation is -2.2%.
Next, `CC(=O)c1c(N2CCN(c3ccc(F)cc3)CC2)nc(=S)n(-c2ccccc2)c1C`: -6.73%.
Take `CCCC(=O)N1CCC1(C)C(=O)NS(=O)(=O)c1ccc(Cl)cc1` (stereo not given): the activation is -2.87%.
The result for `CCCN(CCC)c1c([N+](=O)[O-])c(=O)oc2ccccc12` reads -4.9%; that for `Cn1nc(C(=O)OCC(=O)N(Cc2ccccc2)C(C)(C)C)c2ccccc2c1=O`, -5.43%; that for `O=C(NCCO)c1cccc(-c2cccc3nccn23)c1`, -5%.
Turning to `Cc1ccc(Cl)cc1NC(=O)C1CCN(S(C)(=O)=O)CC1`, the activation was -3.51%.
For `COc1ccc(S(=O)(=O)N(C)C[C@H]2OCc3cnnn3CCCC(=O)N([C@H](C)CO)C[C@H]2C)cc1`, the activation is 4.14%.
Turning to `O=C(c1cccs1)N1CCN(Cc2ccc3c(c2)OCO3)CC1`, the activation was 46.9% (active).
For `O=c1ccc(-c2ccc(S(=O)(=O)Nc3ccccc3)o2)n[nH]1`, the activation is -1.56%.
In the case of `COc1cccc(-c2cnc3c(NC(C)=O)cc(-c4cc(F)ccc4OC)cn23)c1`, the activation is 2.15%.
The result for `COc1cccc(OC)c1OCCN1CCN(C(=O)c2ccco2)CC1` reads 44.2% (active).
Next, `O=C(CN1CCN(C(=O)c2ccco2)CC1)Nc1ccc(Cl)c(C(F)(F)F)c1`: -0.549%; `COc1ccc(-c2ccc3[nH]c4c(c3c2)CCN2C[C@H]3[C@H](C)ON(C)[C@H]3C[C@@H]42)cc1`: -8.14%.
Take `O=C(O)CCCC(=O)Nc1ccc(Oc2cccc(C(F)(F)F)c2)nc1`: the activation is -2.77%.
The result for `CC1CCN(c2nc3c(c(=O)[nH]c(=O)n3C)n2CCCc2ccccc2)CC1` reads 1.37%; that for `CCc1ccc(OCC(=O)OC(C)C(=O)NC2CC2)cc1` (stereo not given), -2.44%.
Next, `COC(=O)C1CC2=C(CC(C)(C)CC2=O)N(c2ccccc2)C1=O` (stereo not given): -1.92%.
The result for `O=C(NNc1nc(N2CCCC2)nc(N2CCCC2)n1)c1ccccc1` reads 1.25%.
Turning to `C/C(=N/Nc1nc(-c2ccccc2)c(CC(=O)O)s1)c1ccccc1`, the activation was -4.03%.
As for `CCCNC(=O)c1cc(C2CCCCN2C(=O)OC)on1` (stereo not given), the activation is -5.6%.
The result for `CNc1cncc(-c2cccc(C(=O)N3CCOCC3)c2)n1` reads -3.27%; that for `COCCn1c(C)cc(C(=O)COC(=O)/C=C/c2cccc(OC)c2)c1C`, -0.488%.
In the case of `CC1CC(C)CN(C(=O)COC(=O)c2ccc3ncsc3c2)C1` (stereo not given), the activation was 0.233%.
In the case of `COc1ccc(CCn2c(NCCCN3CCOCC3)nc3c2c(=O)[nH]c(=O)n3C)cc1`, the activation was 0.498%.
The result for `COc1ccc([C@H]2C[C@@H](n3cc(COC(=O)c4ccccc4)nn3)[C@H](O)CN2C(=O)c2cccs2)cc1` reads -3.3%.
On to `CCOc1ccc(Oc2nc(C)cc(OC)n2)nn1`, for which the activation was -3.16%.
In the case of `Cc1nc(-c2ccc(F)cc2)c(CC(=O)N(C)CC(=O)Nc2c(C)cccc2C)s1`, the activation was 0.938%.
For `CC(=O)N1C[C@@H](CO)[C@@H](N(C)C(=O)c2ccco2)C[C@H]1c1ccccc1`, the activation was -6.66%.
The result for `Cc1nn(-c2ccccc2)c2c1c(C)c(CCC(=O)NCC1CCCO1)c(=O)n2C` (stereo not given) reads -0.567%.
In the case of `COc1ccc(-c2ccc3nnc(SCC(=O)Nc4ccc(NC(C)=O)cc4)n3n2)cc1`, the activation is 0.231%.
Next, `Nc1ncnc2c1ncn2[C@@H]1O[C@H](C(=O)N2CCCN(Cc3ccccc3F)CC2)[C@@H](O)[C@H]1O`: -3.13%.
The result for `CC(C)c1cccc(-c2csc(C(O)c3ccccc3)n2)c1` (stereo not given) reads 5.04%; that for `O=c1ccc2cc(S(=O)(=O)N3CCN(c4ccccc4)CC3)ccc2o1`, -0.365%; that for `COc1cc(NC(=O)C2CCN(c3cnccn3)CC2)cc(OC)c1`, -4.96%.
Next, `O=C1CSC(=O)N1CCOCCN1C(=O)CSC1=O`: -0.569%; `CC(=O)NC1(c2ccc(F)cc2)CCN(C(=O)c2c(F)cccc2F)CC1`: -4.03%; `CC(=O)c1nn(-c2ccccc2)c(=Nc2ccccc2)cc1C`: -5.64%.
For `CCC(=O)c1c[nH]c(C(=O)NCC2CCCO2)c1` (stereo not given), the activation was -0.182%.
The result for `COc1ccc(OCc2nnc3n2N=C(c2ccccc2)C(CC(=O)O)S3)cc1` (stereo not given) reads -4.75%; that for `CCOc1ccc(NC(=O)CN(C)CC(=O)NC(C)c2ccccc2)cc1OCC` (stereo not given), -5.49%; that for `Cc1cc(C)cc(N(CC(=O)N2CC=C(c3ccccc3)CC2)S(=O)(=O)c2c(C)noc2C)c1`, 0.128%.
Next, `CC(=O)Nc1ccc(CNc2nc(NCCN(C)C)nc3cc(-c4ccccc4)sc23)cc1`: -1.9%; `CC(C)c1ccc(S(=O)(=O)N2CCN(C(=O)CN3C(=O)NC(C)(c4ccccc4)C3=O)CC2)cc1` (stereo not given): 1.77%; `Cc1ccc(CN2CCN(/N=C/c3ccco3)CC2)c(C)c1`: -3.14%.
As to `O=C(NC1CC2CCCC(C1)N2C(=O)N1CCCCC1)C1CCCCC1` (stereo not given), the activation was -2.68%.
The result for `C=CS(=O)c1sc(Cl)c(N2CCOCC2)c1[N+](=O)[O-]` (stereo not given) reads -11%; that for `O=C(CSc1nc2cccc(F)c2c(=O)n1-c1ccccc1)Nc1ccc2c(c1)CCC2`, 0.472%; that for `Cc1ccc(CN2CCN(/N=C/c3cccnc3)CC2)c(C)c1`, -1.75%.
The result for `Cc1c(NC(=O)C(C)OC(=O)c2cc3c4ccccc4n(C)c3s2)c(=O)n(-c2ccccc2)n1C` (stereo not given) reads -5.25%; that for `CC(C)Oc1ccc(CN2CCC2(C)C(=O)NCc2ccc(C(F)(F)F)cc2)cc1` (stereo not given), -5.75%.
For the compound `N#CC1(Nc2ccc3c4c(cccc24)CC3)CCCCC1`, the activation was -1.77%.
The result for `CC(NC(=O)CNC(=O)Cc1cccc2ccccc12)c1ccc(S(N)(=O)=O)cc1` (stereo not given) reads -2.38%; that for `O=C(CN(C(=O)CNC(=O)c1cccs1)c1cccc(F)c1)NC1CCCCC1`, -1.63%.
In the case of `O=C(Cn1nc([N+](=O)[O-])nc1Br)NC1CCCCC1`, the activation was 6.2%.
On to `CC1=C(C(=O)Nc2cccc(C(=O)NCC(C)c3ccccc3)c2)SCCO1` (stereo not given), for which the activation was 2.99%.
Next, `CCOC(=O)C(CCOc1cccc(CC)c1)C(=O)OCC`: -1.01%.
Consider `CN(CC(=O)NC1CCCCC1)S(=O)(=O)c1cccc2cccnc12`, for which the activation is -4.91%.
The result for `O=C(OCC(=O)N1CCN(C(=O)c2ccco2)CC1)c1c(Cl)cccc1Cl` reads -10.9%.
With `Cc1cc(C)cc(C(=O)N(CCc2ccccc2)C2=CC3CCC(C2)N3C)c1` (stereo not given), the activation was 0.198%.
Next, `C[C@H](CO)N1C[C@H](C)[C@@H](CN(C)S(=O)(=O)c2ccc(F)cc2)OCc2cnnn2CCCC1=O`: -9.17%.
Next, `Nc1cc2c(cc1Br)-c1ccc(F)cc1C2=O`: 0.435%.
Consider `Cc1cccc(NC(=O)c2ccc(OCC(=O)NCc3ccccc3)cc2)c1C`, for which the activation was -2.68%.
Next, `O=C(Nc1ccccc1N1CCOCC1)c1ccc(OCc2cscn2)cc1`: 9.98%; `C/C(=N\NC(=O)c1ccc(CSc2nc(C)cc(C)n2)cc1)C1CCCCC1`: 2.32%.
Take `CCCCNC(=O)c1nc(C2CCN(S(=O)(=O)c3ccc(F)c(F)c3)CC2)oc1-c1cccc(C(F)(F)F)c1`: the activation is -1.93%.
Next, `COc1ccc(C(=O)NCC2CCCO2)cc1S(=O)(=O)NCc1ccc(Cl)cc1` (stereo not given): 0.708%; `O=C(NCC1CCCO1)C1CCN(C2CCN(C(=O)C3CCCCC3)CC2)CC1` (stereo not given): 0.237%.
As to `O=C1CCCN1C(=O)COc1ccc([N+](=O)[O-])cc1`, the activation was -5.83%.
Consider `CCNC(=O)Nc1ccc(S(=O)(=O)Nc2cnc(C)nc2C)cc1`, for which the activation was -5.47%.
The result for `CCC(C)(C)n1nnnc1CN1CCN(c2nc3ccc(C)cc3cc2C#N)CC1` reads -5.17%.
The result for `CC(=O)NC(c1ccccc1)c1nc(-c2cccc(C(C)C)c2)cs1` (stereo not given) reads 1.91%; that for `COc1cccc(C(NC(C)=O)c2nc(-c3ccccc3OC)cs2)c1` (stereo not given), -6.01%; that for `Cc1ccc(S(=O)(=O)N(CC(=O)Nc2cccc([N+](=O)[O-])c2)Cc2ccc(Cl)cc2)cc1`, -7.47%.
Consider `CCCc1cc(=O)[nH]c(SCC(=O)c2c(N)n(CC(C)C)c(=O)n(C)c2=O)n1`, for which the activation is -5.56%.
On to `Cc1cc(C)n2nc(C(=O)N3CCN(Cc4ccc5c(c4)OCO5)CC3)nc2n1`, for which the activation is 10.2%.
The result for `O=C(NCc1ccco1)c1ccc(NS(=O)(=O)c2cccc([N+](=O)[O-])c2)cc1` reads 2.68%; that for `CCC(=NC1CC(C)(C)NC(C)(C)C1)C1=C(O)CC(C)(C)CC1=O`, 0.839%; that for `Cn1nc(C(F)(F)F)c(C(=O)Nc2cccc(C(F)(F)F)c2)c1SCc1ccc(Cl)cc1`, 2.52%.
